# PubChem BioAssay (NCI)
# The panel holds about 83,000 compounds, 20% with a hit somewhere; the sample as a whole holds those more often.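 48-hour exposure, single concentration, 96-well plates; percent growth endpoint where 0 means no net growth. Active: below 10.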 Values without a mark were called inactive. Active and inactive are the calls of the source.
# Test system: UACC-257 melanoma
# Assay: NCI-60 one-dose screen, 48 h (100 = growth as untreated, 0 = no growth, -100 = all killed)
# Details: 10 µM unless noted
row,SMILES,growth
1,CCCCC1COc2cccc3c(SCC(=O)N(C)c4cccc(Cl)c4)cc[n+]1c23 (stereo not drawn),113%
2,COc1ccc(-c2c(N)n[nH]c2-c2ccccc2O)cc1OC,100%
3,CCOC(=O)c1sc(-c2ccc(OS(=O)(=O)c3ccc(C(C)(C)C)cc3)c(C=O)c2)nc1C,52%
4,Cc1nc(Nc2ccc(NC(=S)Nc3ccccc3)cc2)nc2nc(Nc3ccc(S(=O)(=O)O)cc3)[nH]c(=O)c12,136%
5,COc1ccc(/C=C2\COc3ccc(O)cc3C2=O)c(OC)c1,74.8%
6,COc1ccc(/C(C)=C(\c2ccc(Cl)cc2)c2ccc(OCCCN(C)C)cc2)cc1F,17.1%
7,Cc1nc(Nc2ccc(NC(=S)Nc3ccccc3)cc2)c2ccccc2n1,101%
8,C=C1C(=O)O[C@H]2[C@H]1CC/C(COC(=O)/C=C\C(=O)NCc1ccc(Cn3c(=O)sn(-c4ccc(OC)cc4)c3=O)cc1)=C\CC[C@@]1(C)O[C@@H]21,-62.2% (active)
9,CN(C)CCn1cc(-c2ccc3c(Nc4ccc(CC(=O)Nc5cccc(F)c5)cc4)ncnc3c2)cn1,-59.7% [30 µM] (active)
10,COc1cc(/C=C/c2nc(Nc3ccc(S(=O)(=O)Nc4cc(C)on4)cc3)c3ccccc3n2)ccc1O,83.2%
11,COc1ccc(/C(C)=C(\c2ccc(Cl)cc2)c2ccc(OCCN3CCCC3)cc2)cc1F,2.99% (active)
12,Cc1nc(Nc2ccc(S(=O)(=O)Nc3cc(C)on3)cc2)c2ccccc2n1,103%
13,COc1ccc(OC)c(/C=C2\COc3ccc(O)cc3C2=O)c1,99.4%
